Hits are enriched below; roughly 2.4% of the tested compounds scored in any of these assays.
CHO-K1 Ca antag: counter-screen for M1 antagonists: effect in parental CHO-K1 cells. ATP-induced calcium, Fluo-8 fluorescence. inhibition, % at 3 µM. 0.6% of 360,000 active;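 active = inhibition above a per-plate cutoff, the plate's mean sample inhibition plus 3 SD, cut at about 24% in these data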;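 note: 0% = DMSO plus EC80 ATP and 100% = DMSO alone without ATP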
CHRM1 PAM: potentiates human M1 receptor response to acetylcholine; P11229; CHO-K1 hM1, Fluo-8 calcium fluorescence, ACh EC20; 0% = ACh EC20, 100% = maximal ACh; activation, % at 3 µM; 0.088% of 360,000 active; in the data active = activation above about 19%, passing the limit was not always enough
Target sequence (P11229 whole entry, looked up): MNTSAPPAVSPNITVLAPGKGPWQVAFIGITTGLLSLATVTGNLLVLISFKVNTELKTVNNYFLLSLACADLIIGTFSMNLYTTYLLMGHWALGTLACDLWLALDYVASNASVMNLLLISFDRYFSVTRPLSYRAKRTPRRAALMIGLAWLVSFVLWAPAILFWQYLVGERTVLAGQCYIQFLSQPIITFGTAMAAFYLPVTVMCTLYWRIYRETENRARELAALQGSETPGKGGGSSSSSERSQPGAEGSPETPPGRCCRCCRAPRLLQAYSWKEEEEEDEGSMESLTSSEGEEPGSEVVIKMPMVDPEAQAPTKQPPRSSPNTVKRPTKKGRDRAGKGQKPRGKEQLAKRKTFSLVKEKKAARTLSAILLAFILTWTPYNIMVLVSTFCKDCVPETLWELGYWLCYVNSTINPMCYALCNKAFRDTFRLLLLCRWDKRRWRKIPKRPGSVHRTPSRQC
M1 ag parental: counter-screen for M1 agonists: effect in parental CHO-K1 cells; 0.48% of 360,000 active; activation, % at 3 µM; Fluo-8 calcium fluorescence; scaled to maximal ATP response, vehicle zero; AID 602248; in the data active = activation above about 15%;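 note: untransfected CHO-K1 host cells lacking M1 receptor as counterscreen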
CHRM1 agonist: human M1 muscarinic receptor agonism. P11229. 0.33% of 360,000 active. AID 588814. activation, % at 3 µM. CHO-K1 hM1, Fluo-8 calcium fluorescence, agonist mode; 0% DMSO, 100% acetylcholine EC100;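 active = activation above the run's mean compound activation plus 3 SD, cut at about 16% in these data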;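 note: peak over basal fluorescence ratio within a 140 s kinetic read after compound addition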
M1 PAM parental: M1 PAM counterscreen hit in parental CHO-K1 cells; ATP EC20, Fluo-8 calcium fluorescence; 0% at ATP EC20, 100% at ATP max; activation, % at 3 µM; 0.02% of 360,000 active; AID 602247;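 active = activation above the run cutoff, the mean activation of all test compounds plus 3 SD, cut at about 40% in these data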;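 note: peak over basal fluorescence ratio in a 140 s read after ATP addition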
CHRM1 antagonist: antagonists of human M1 muscarinic receptor; 1.3% of 360,000 active; inhibition, % at 3 µM; CHO-K1 hM1, Fluo-8 calcium fluorescence, ACh EC80 antagonist;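 active = percent inhibition above its own plate's cutoff, namely the mean of that plate's compound wells plus 3 SD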;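 note: peak over basal fluorescence ratio during 140 s after agonist addition; 0% = ACh EC80 plus DMSO and 100% = DMSO alone without agonist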
* hit, by the source's call; nt = not tested or not shown.

SMILES | CHO-K1 Ca antag | CHRM1 PAM | M1 ag parental | CHRM1 agonist | M1 PAM parental | CHRM1 antagonist
COc1nc(=O)n(C2C=CC(=O)O2)cc1F (stereo not given) | -1 | 9 | 0 | -2 | 11 | -10
O=C(CCCN1CCC(O)(c2cccc(C(F)(F)F)c2)CC1)c1ccc(F)cc1 | -9 | -4 | 5 | 8 | 17 | -2
Cc1ccc(NC(=O)C2(C)CCN2C(=O)Cc2ccccc2Cl)cc1C (stereo not given) | -14 | 2 | 0 | -5 | 15 | -4
O=c1[nH]c2ccc(N/C(=N/S(=O)(=O)c3ccccc3)c3ccccc3)cc2[nH]1 | 27* | 7 | 0 | -5 | -13 | -12
COc1ccc(C2CC(c3cccs3)=NN2C(=O)CSc2nncn2C)cc1OC (stereo not given) | -13 | 9 | 0 | -6 | 1 | -15
O=C(CN1CCN(C(c2ccccc2)c2ccccc2)CC1)N1CCN(c2ccccc2)CC1 | 1 | -24 | 0 | -10 | 2 | 81*
CCN(c1ccccc1)S(=O)(=O)c1ccc(Cl)c(NC(=O)CSc2nc(N)cc(=O)[nH]2)c1 | 12 | -2 | 0 | -9 | -9 | 2
COc1cccc(OC)c1C(=O)Nc1cccc(S(=O)(=O)Nc2ccccc2Cl)c1 | -8 | 5 | 1 | 0 | 0 | -18
N#C/C(=C/c1ccc(N2CCCCC2)o1)C(=O)Nc1ccc(Cl)cc1 | 36* | -32 | 79* | 102* | -1 | 68*
CC1(C)CC[C@]2(C(=O)O)CC[C@]3(C)C(=CC[C@@H]4[C@@]5(C)CC[C@H](O[C@@H]6O[C@H](C(=O)O)[C@@H](O)[C@H](O[C@@H]7OC[C@H](O)[C@H](O)[C@H]7O)[C@H]6O)C(C)(C)[C@@H]5CC[C@]43C)[C@@H]2C1 | 24* | -8 | 0 | 2 | -16 | 19
CCn1c(SCC(=O)NCCc2ccc(F)cc2)nnc1-c1cccs1 | 26* | -7 | 0 | -4 | -7 | 16
COc1ccc(C(=O)NC(C(=O)NCc2ccccn2)C(C)C)cc1 (stereo not given) | 5 | 0 | 0 | -2 | 1 | 2
COC(=O)C1=CN(Cc2ccccc2)C=C(C(=O)OC)C1c1ccc(O)c(OC)c1 | 25* | 5 | 0 | -2 | -24 | -5
Cc1nc2ccccc2c2oc(C(=O)Nc3ccc4c(c3)OCCO4)cc12 | 2 | 5 | 0 | -2 | 7 | -5
COc1ccccc1C(=O)Nc1ccnn1C1CCN(C/C=C/c2ccc(F)cc2)CC1 | -13 | 3 | 6 | -1 | 0 | -11
Cc1cc(Cl)ccc1NC(=O)COC(=O)c1c(C)noc1C | 7 | 7 | 0 | -2 | 23 | -2
COCCN1CCC(CNCc2c(C(=O)N3CCCCC3)nc3c(C)cccn23)C1 (stereo not given) | 2 | 6 | 0 | -4 | -3 | -6
Cc1ccccc1N1C(=O)CN(Cc2sccc2C)C1=S | 3 | 3 | 0 | -4 | 5 | -4
O=C(NNC(=S)NC(=O)c1ccccc1)c1cccc([N+](=O)[O-])c1 | -13 | -2 | 12 | 17* | 4 | 2
O=CNc1ccc2c3c(cccc13)-c1ccccc1-2 | -3 | 10 | 2 | 0 | -11 | -11
CN(C)CC(O)COC(c1ccc(Cl)cc1)c1ccc(Cl)cc1 (stereo not given) | -12 | -21 | 5 | -6 | 15 | 41*
COc1ccc(NC(=O)C2c3ccccc3OCC(=O)N2Cc2cccnc2)cc1 (stereo not given) | -5 | nt | 0 | nt | -9 | nt
Cc1ccsc1C(=O)OCC(=O)NC1CCCCC1C (stereo not given) | -4 | 5 | 1 | -5 | 12 | -5
CCOc1ccc(CCNC(=O)CS(=O)Cc2nc(-c3ccccc3C)oc2C)cc1OCC (stereo not given) | -4 | -3 | 0 | -5 | 11 | 5
COc1cccc2c(=O)n(CC(=O)Nc3ccc(F)cc3F)ccc12 | 11 | -3 | 0 | -1 | -6 | 28*
SMILES | CHO-K1 Ca antag | CHRM1 PAM | M1 ag parental | CHRM1 agonist | M1 PAM parental | CHRM1 antagonist
O=C1CC(C(=O)Nc2cc(Cl)ccc2Cl)n2ncnc2N1 (stereo not given) | -13 | 7 | 0 | -6 | 13 | 5
CN1CCCN(S(=O)(=O)c2ccccc2)CC1 | -15 | -22 | 1 | -12 | -11 | 33*
Cc1ccc(N2C(=O)C(CN3CCCC3)C2c2ccccc2)cc1 (stereo not given) | -5 | -37 | 1 | -16 | -5 | 25*
CCOC(=O)Cc1csc(SCC(=O)Nc2oc(C)c3c(C)n[nH]c(=O)c23)n1 | -15 | 16 | 0 | 3 | -9 | -1
O=C1C(=C(c2ccccc2)N2CCOCC2)Cc2ccccc21 | -18 | 5 | 1 | -4 | 33 | -13
O=C(c1ccc(OC2CCN(CCCc3ccccc3)CC2)cc1)N1CCCC1 | 3 | -19 | 1 | -7 | -15 | 42*
Cc1cc(NC(=O)COC(=O)c2ccc([N+](=O)[O-])cc2Cl)no1 | -3 | 11 | 0 | 1 | -9 | 2
CC(=O)c1ccc(NC(=O)CSc2nc(=O)n3cccc(C)c3n2)cc1 | 44* | 6 | 0 | -2 | 18 | -9
CC1(C(=O)NCc2ccccc2)CCC(=O)N1CCc1c[nH]c2ccccc12 (stereo not given) | 31* | -10 | 1 | -3 | -9 | 22
COc1cc(C[C@@H]2C(=O)OC[C@H]2Cc2ccc(OC)c(OC)c2)ccc1O | 4 | -24 | 12 | 3 | 5 | 50*
CCOC(=O)N1CCC(NC(=O)C2CCN(C(=O)c3cc4oc(C)cc4n3Cc3c(F)cccc3Cl)CC2)CC1 | -17 | 11 | 1 | 32* | 20 | -7
CCOC(=O)C1(C)CCCN(C(=O)CCc2ccccc2)C1 (stereo not given) | 2 | 6 | 0 | -3 | 15 | -14
CN(C)S(=O)(=O)c1cccc(COC(=O)c2cccnc2Cl)c1 | 19 | -9 | 17* | 1 | -9 | 20
COC(=O)c1cc(S(=O)(=O)N2CCN(c3ccc(F)cc3)CC2)cn1C | 5 | 0 | 20* | 0 | 21 | 0
O=C(NCC(c1ccco1)N1CCCC1)c1ccc(S(=O)(=O)Nc2ccccc2Cl)cc1 (stereo not given) | 12 | -9 | 1 | -7 | 3 | 5
CC(C)c1cc(-c2cc(C(=O)NCc3ccccc3)on2)nc(NCC2CC2)n1 | 14 | 6 | 9 | 29* | -13 | 34*
Cc1ccccc1C(=O)Nc1ccc(-c2nc3ccc(C(=O)c4ccccc4)cc3[nH]2)cc1 | 34* | -9 | 2 | -3 | -8 | 28*
Cc1nnc(NC(=O)C2CCCN2C(=O)Nc2ccccc2)s1 (stereo not given) | 6 | 14 | 1 | -1 | 22 | -11
Cc1ccc(NC(=S)NCCSc2ccc(Cl)cc2)cc1 | 9 | -26 | 3 | -6 | -11 | 56*
O=C(Cc1ccc(Br)cc1)Nc1ncc([N+](=O)[O-])s1 | 24* | -12 | 16* | 8 | -31 | 35
CN1CCC(=C2c3ccccc3CCc3sccc32)CC1 | -3 | -26 | 2 | -4 | 17 | 98*

Screening data from PubChem BioAssay.
